Data published in PubChem BioAssay (Tox21).
A number with no mark means an inactive call. Inconclusive results are not listed. Entries that show only a call come without a potency. The source made the active and inactive calls. Unless noted, the call rests on the fitted dose curve; in most records, active means well fitted curve in the direction sought with a large enough effect in the repeat runs; inconclusive means weak or mixed curves; inactive means no such curve, though single readings can be large; an effect the other way counts as inactive or inconclusive.

Assays:
[1] = molecular target: Thyrotropin receptor (Homo sapiens) (UniProt P16473); experiment: qHTS assay to identify small molecule agonists of the thyroid stimulating hormone receptor (TSHR) signaling pathway (AID 1224843; calls by dose curve; further: nearly all actives have a fitted effect of over 45% in size; further: potency means the concentration at half of the fitted maximal effect)
In short: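 HEK293 cells stably bearing the thyrotropin receptor were plated at 800 cells/well and challenged with compound (30 min, RT). Accumulated cAMP was quantified via cAMP-d2 competing for cryptate-tagged antibody.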

[2] = qHTS assay to identify small molecule agonists of the hypoxia (HIF-1) signaling pathway - cell viability counter screen (AID 1224844; calls by dose curve; further: nearly all actives have a fitted effect of over 50% in size)
In short: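 Multiplexed with the HRE beta-lactamase assay, this viability read used CellTiter-Glo luminescence (30 min, RT) on HRE-bla ME-180 cells treated 17 hrs with compounds in 0.5% dialyzed FBS medium.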

[3] = qHTS assay to identify small molecule agonists of the hypoxia (HIF-1) signaling pathway (AID 1224846; active means well fitted activation curve with a large enough effect in the signal ratio in the repeat runs, not every such curve was filed as active; the % refers to the signal ratio)
In short: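 Hypoxia-pathway activation was scored as increased beta-lactamase from an HRE-controlled reporter in ME-180 cells; plated at 2,000 cells per well with 0.5% dialyzed FBS, they were exposed 17 hrs to compounds and then given CCF4-AM.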

[4] = qHTS assay to identify small molecule agonists of H2AX - cell viability counter screen (AID 1224847; calls by dose curve; further: nearly all actives have a fitted effect of over 30% in size; further: potency means the concentration at half of the fitted maximal effect)
In short: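 Cytotoxicity counter screen in wild-type CHO-K1 cells: a 3 hr compound treatment at 37C across 15 concentrations, followed by CellTiter-Glo luminescence to gauge viable cells.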

[5] = qHTS RealTime-Glo MT Cell Viability Assay in HepG2 cells - 24 hour (AID 1224867); further: nearly all actives have a fitted effect of over 50% in size; further: potency means the concentration at half of the fitted maximal effect
In short: (§1)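 HepG2 cells were seeded at 600 cells/well together with NanoLuc luciferase and a cell-permeant prosubstrate, preincubated 5 h at 37 C/5% CO2, then pin-dosed with compounds in DMSO. Nonlytic luminescence from viable cells was read at each time point.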

[6] = qHTS RealTime-Glo MT Cell Viability Assay in HEK293 cells - 32 hour (AID 1224868); further: nearly all actives have a fitted effect of over 50% in size; further: potency means the concentration at half of the fitted maximal effect
In short: (§2)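 HEK293 cells were seeded at 600 cells/well together with NanoLuc luciferase and cell-permeant prosubstrate, preincubated 5 h at 37 C/5% CO2, then given compound in DMSO by pintool. Luminescence from viable-cell prosubstrate reduction was read repeatedly over 40 h.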

[7] = qHTS RealTime-Glo MT Cell Viability Assay in HepG2 cells - 40 hour (AID 1224870); further: nearly all actives have a fitted effect of over 50% in size; further: potency means the concentration at half of the fitted maximal effect
In short: (§3)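 Real-time viability: cells seeded at 600 per well together with NanoLuc and cell-permeant prosubstrate, compounds added after 5 h incubation. Luminescence tracked at 0, 8, 16, 24, 32 and 40 h of exposure.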

[8] = A CellTox Green Cytotoxicity Assay to monitor cytotoxicity in HEK293 cells - 40 hour (AID 1224871); further: nearly all actives have a fitted effect of over 45% in size
In short: (§4)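 Seeding of HEK293 cells together with cytotoxicity dye preceded a 5 h incubation at 37 C/5% CO2. Test compounds in DMSO were then added and fluorescence monitored across 40 h.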

[9] = qHTS RealTime-Glo MT Cell Viability Assay in HEK293 cells - 16 hour (AID 1224872); further: nearly all actives have a fitted effect of over 50% in size; further: potency means the concentration at half of the fitted maximal effect
In short: as §2

[10] = qHTS RealTime-Glo MT Cell Viability Assay in HepG2 cells - 8 hour (AID 1224873); further: nearly all actives have a fitted effect of over 55% in size
In short: as §3

[11] = qHTS RealTime-Glo MT Cell Viability Assay in HEK293 cells - 40 hour (AID 1224874); settings: RealTime-Glo luminescence; max response: hits give low values; further: nearly all actives have a fitted effect of over 50% in size; further: potency means the concentration at half of the fitted maximal effect
In short: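 Tox21 screen in HEK293 using RealTime-Glo MT chemistry, with cells and reagent co-dispensed. Luminescence proportional to viable cell number was captured at intervals during 40 h compound exposure at 37 C.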

[12] = A CellTox Green Cytotoxicity Assay to monitor cytotoxicity in HEK293 cells - 24 hour (AID 1224875); further: nearly all actives have a fitted effect of over 45% in size; further: potency means the concentration at half of the fitted maximal effect
In short: as §4

[13] = A CellTox Green Cytotoxicity Assay to monitor cytotoxicity in HepG2 cells - 16 hour (AID 1224876); further: nearly all actives have a fitted effect of over 45% in size; further: potency means the concentration at half of the fitted maximal effect
In short: (§5)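 Nonlytic assay: viable cells exclude the dye, so fluorescence scales with cell death. HepG2 at 600 cells/well, compounds added after 5 h, signal read across 40 h.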

[14] = qHTS RealTime-Glo MT Cell Viability Assay in HepG2 cells - 32 hour (AID 1224877); further: nearly all actives have a fitted effect of over 55% in size; further: potency means the concentration at half of the fitted maximal effect
In short: as §1

[15] = A CellTox Green Cytotoxicity Assay to monitor cytotoxicity in HepG2 cells - 24 hour (AID 1224878); further: nearly all actives have a fitted effect of over 45% in size; further: potency means the concentration at half of the fitted maximal effect
In short: as §5

[16] = A CellTox Green Cytotoxicity Assay to monitor cytotoxicity in HEK293 cells - 0 hour (AID 1224869); further: nearly all actives have a fitted effect of over 50% in size
In short: as §4

[17] = A CellTox Green Cytotoxicity Assay to monitor cytotoxicity in HepG2 cells - 40 hour (AID 1224879); further: nearly all actives have a fitted effect of over 40% in size; further: potency means the concentration at half of the fitted maximal effect
In short: as §5

[18] = qHTS assay to identify small molecule agonists of H2AX (AID 1224845; active means well fitted activation curve with a large enough effect in the signal ratio in the repeat runs, not every such curve was filed as active; the % refers to the signal ratio)
In short: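 Phospho-H2AX Ser139 measured by HTRF (ex 320 nm; em 665 and 620 nm) after 24 hr antibody incubation. Compounds, 15 concentrations, 0.76% DMSO, were applied to CHO-K1 cells for 3hr at 37C before lysis.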

[19] = qHTS assay to identify small molecule agonists of the estrogen related receptor (ERR) signaling pathway from Tox21 library (AID 1224849; calls by dose curve; further: nearly all actives have a fitted effect of over 15% in size); settings: ERR reporter cell line, ONE-Glo luciferase, 18 h; at 92.4 µM (top of the series) unless noted
In short: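 Six hours post-seeding at 37 C/5% CO2, ERR cells receive DMSO-solubilised compounds; after 18 h at 37 C, ONE-Glo reagent is applied and luminescence recorded.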

[20] = qHTS assay to identify small molecule antagonists of the estrogen related receptor (ERR) signaling pathway from Tox21 library (AID 1224848); further: nearly all actives have a fitted effect of over 50% in size; further: potency means the concentration at half of the fitted maximal effect
In short: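 Reading was by luminescence 30 min after ONE-Glo addition. Before that, ERR cells at 2,000 per well had rested 6 h at 37 C/5% CO2 and then received pin-tooled compounds in DMSO for 18 h at 37 C.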

Chain of Thyrotropin receptor (Homo sapiens) (P16473 whole entry, looked up): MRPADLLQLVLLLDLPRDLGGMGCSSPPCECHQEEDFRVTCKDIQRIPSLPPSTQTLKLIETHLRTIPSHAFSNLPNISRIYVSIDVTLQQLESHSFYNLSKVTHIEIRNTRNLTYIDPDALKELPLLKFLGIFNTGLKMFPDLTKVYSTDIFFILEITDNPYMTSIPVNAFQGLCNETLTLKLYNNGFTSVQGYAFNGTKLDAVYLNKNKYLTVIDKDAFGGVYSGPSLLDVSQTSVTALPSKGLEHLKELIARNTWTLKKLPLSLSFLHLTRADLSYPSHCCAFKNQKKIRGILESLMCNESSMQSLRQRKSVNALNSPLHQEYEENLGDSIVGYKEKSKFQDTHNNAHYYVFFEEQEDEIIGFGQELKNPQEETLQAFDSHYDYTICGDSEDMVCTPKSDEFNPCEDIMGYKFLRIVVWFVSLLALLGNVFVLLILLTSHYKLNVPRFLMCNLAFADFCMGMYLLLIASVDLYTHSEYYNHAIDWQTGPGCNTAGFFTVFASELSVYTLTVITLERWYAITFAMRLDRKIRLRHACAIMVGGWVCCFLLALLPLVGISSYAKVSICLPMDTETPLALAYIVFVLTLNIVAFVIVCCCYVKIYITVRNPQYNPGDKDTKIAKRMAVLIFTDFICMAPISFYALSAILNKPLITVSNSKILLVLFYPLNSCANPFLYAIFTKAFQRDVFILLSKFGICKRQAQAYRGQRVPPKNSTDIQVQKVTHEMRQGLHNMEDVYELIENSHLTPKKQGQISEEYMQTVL

SMILES: Cc1cc(CCC(=O)OCCOCCOCCOC(=O)CCc2cc(C)c(O)c(C(C)(C)C)c2)cc(C(C)(C)C)c1O
- Potency [1]: 15 µM (active)
- Potency [2]: inactive
- outcome [3]: inactive
- Potency [4]: inactive
- Potency [5]: inactive
- Potency [6]: inactive
- Potency [7]: inactive
- Potency [8]: inactive
- Potency [9]: inactive
- Potency [10]: inactive
- max response [11]: 6.66%
- Potency [12]: inactive
- Potency [13]: inactive
- Potency [14]: inactive
- Potency [15]: inactive

SMILES: CCCC(=O)OC(=O)CCC
- Potency [1]: inactive
- Potency [2]: inactive
- outcome [3]: inactive
- Potency [4]: inactive
- Potency [5]: inactive
- Potency [16]: inactive
- Potency [7]: inactive
- Potency [8]: inactive
- Potency [9]: inactive
- Potency [10]: inactive
- Potency [12]: inactive
- Potency [14]: inactive
- Potency [17]: inactive

SMILES: CCCCCCCCCCCSCC(=O)O
- Potency [1]: inactive
- Potency [18]: inactive
- outcome [3]: inactive
- Potency [4]: inactive
- activity change, positive = activation [19]: -19.7%
- Potency [5]: inactive
- Potency [6]: inactive
- Potency [16]: inactive
- Potency [8]: inactive
- Potency [9]: inactive
- Potency [10]: inactive
- max response [11]: 2.44%
- Potency [14]: inactive
- Potency [17]: inactive

SMILES: CC(C)N=C=NC(C)C
- Potency [2]: inactive
- Potency [18]: inactive
- outcome [3]: inactive
- Potency [4]: inactive
- Potency [20]: inactive
- activity change, positive = activation [19]: 2.53%
- Potency [5]: inactive
- Potency [6]: inactive
- Potency [16]: inactive
- Potency [7]: inactive
- Potency [8]: inactive
- Potency [9]: inactive
- Potency [10]: inactive
- max response [11]: 3.08%
- Potency [12]: inactive
- Potency [13]: inactive
- Potency [14]: inactive
- Potency [15]: inactive

SMILES: COc1ccc(-c2cc(C(F)F)nn2-c2ccc(S(N)(=O)=O)cc2)cc1F
- Potency [2]: inactive
- Potency [18]: inactive
- outcome [3]: inactive
- Potency [4]: inactive
- activity change, positive = activation [19]: -17.4% [at 42.5 µM]
- Potency [5]: inactive
- Potency [16]: inactive
- Potency [7]: inactive
- Potency [8]: inactive
- Potency [10]: inactive
- Potency [12]: inactive
- Potency [13]: inactive
- Potency [14]: inactive
- Potency [15]: inactive
- Potency [17]: inactive

SMILES: O=C1c2ccccc2C(=O)c2c(O)ccc(O)c21
- Potency [2]: inactive
- Potency [18]: inactive
- outcome [3]: inactive
- Potency [4]: inactive
- Potency [20]: inactive
- activity change, positive = activation [19]: -2.45%
- Potency [5]: inactive
- Potency [6]: inactive
- Potency [16]: inactive
- Potency [9]: inactive
- Potency [10]: inactive
- max response [11]: 5.32%
- Potency [13]: 24.5 µM (active)
- Potency [14]: inactive
- Potency [17]: 24.5 µM (active)

SMILES: CCN(CC)CCOc1ccccc1C(=O)CCc1ccccc1
- Potency [1]: inactive
- Potency [18]: inactive
- outcome [3]: inactive
- Potency [4]: inactive
- activity change, positive = activation [19]: -25.9% [at 42.5 µM]
- Potency [5]: inactive
- Potency [6]: 12 µM (active)
- Potency [16]: inactive
- Potency [8]: inactive
- Potency [9]: 10.7 µM (active)
- Potency [10]: inactive
- Potency [11]: 10.7 µM (active)
- Potency [13]: inactive
- Potency [14]: inactive
- Potency [15]: inactive

SMILES: CSSc1ccoc1C
- Potency [1]: inactive
- Potency [2]: inactive
- Potency [4]: inactive
- Potency [5]: inactive
- Potency [6]: inactive
- Potency [16]: inactive
- Potency [8]: inactive
- Potency [9]: inactive
- Potency [10]: inactive
- max response [11]: 0.757%
- Potency [12]: inactive
- Potency [13]: inactive
- Potency [14]: inactive
- Potency [15]: inactive

SMILES: CN(C)CC/C=C1\c2ccccc2Sc2ccc(Cl)cc21
- Potency [1]: inactive
- Potency [4]: 49.2 µM (active)
- activity change, positive = activation [19]: -17.7% [at 42.5 µM]
- Potency [5]: 23.9 µM (active)
- Potency [6]: 23.9 µM (active)
- Potency [16]: inactive
- Potency [7]: 23.9 µM (active)
- Potency [11]: 23.9 µM (active)
- Potency [12]: 26.8 µM (active)
- Potency [13]: 21.3 µM (active)
- Potency [14]: 23.9 µM (active)
- Potency [15]: 21.3 µM (active)
- Potency [17]: 21.3 µM (active)

SMILES: CNc1c2c(nn1C)CCCC2
- Potency [1]: inactive
- Potency [2]: inactive
- Potency [4]: inactive
- Potency [5]: inactive
- Potency [6]: inactive
- Potency [16]: inactive
- Potency [8]: inactive
- Potency [9]: inactive
- Potency [10]: inactive
- max response [11]: -3.57%
- Potency [12]: inactive
- Potency [14]: inactive
- Potency [15]: inactive
- Potency [17]: inactive

SMILES: CCOC(=O)C(C)O (stereo not given)
- Potency [2]: inactive
- Potency [18]: inactive
- outcome [3]: inactive
- Potency [4]: inactive
- Potency [5]: inactive
- Potency [6]: inactive
- Potency [16]: inactive
- Potency [7]: inactive
- Potency [8]: inactive
- Potency [9]: inactive
- Potency [10]: inactive
- max response [11]: 15.3%
- Potency [12]: inactive
- Potency [13]: inactive
- Potency [14]: inactive
- Potency [15]: inactive

SMILES: O=C(O)/C=C/c1ccc(O)c(O)c1
- Potency [1]: inactive
- Potency [2]: inactive
- Potency [4]: inactive
- Potency [5]: inactive
- Potency [6]: inactive
- Potency [16]: inactive
- Potency [7]: inactive
- Potency [9]: inactive
- Potency [10]: inactive
- max response [11]: -2.68%
- Potency [12]: inactive
- Potency [13]: inactive
- Potency [14]: inactive
- Potency [17]: inactive

SMILES: CC(C)C(O)C(C)(C)CO (stereo not given)
- Potency [1]: inactive
- outcome [3]: inactive
- Potency [4]: inactive
- Potency [20]: 0.891 µM (active)
- activity change, positive = activation [19]: -71.7%
- Potency [5]: inactive
- Potency [6]: 0.801 µM (active)
- Potency [16]: inactive
- Potency [7]: inactive
- Potency [8]: inactive
- Potency [9]: 0.899 µM (active)
- Potency [10]: inactive
- Potency [11]: 0.899 µM (active)
- Potency [12]: inactive
- Potency [13]: inactive
- Potency [14]: inactive
- Potency [15]: inactive

SMILES: CC[C@H]1OC(=O)[C@H](C)[C@@H](O[C@H]2C[C@@](C)(OC)[C@@H](O)[C@H](C)O2)[C@H](C)[C@@H](O[C@@H]2O[C@H](C)C[C@H](N(C)C)[C@H]2O)[C@](C)(O)C[C@@H](C)C(=O)[C@H](C)[C@@H](O)[C@]1(C)O
- Potency [1]: inactive
- Potency [2]: inactive
- Potency [4]: inactive
- Potency [5]: inactive
- Potency [6]: inactive
- Potency [16]: inactive
- Potency [7]: inactive
- Potency [9]: inactive
- Potency [10]: inactive
- max response [11]: -19.4%
- Potency [12]: inactive
- Potency [13]: inactive
- Potency [14]: inactive
- Potency [15]: inactive
- Potency [17]: inactive

SMILES: COC(=O)Nc1nc2ccc(C(=O)C3CC3)cc2[nH]1
- Potency [1]: inactive
- Potency [18]: inactive
- outcome [3]: inactive
- Potency [4]: inactive
- Potency [5]: inactive
- Potency [8]: inactive
- Potency [10]: inactive
- Potency [12]: inactive
- Potency [13]: inactive
- Potency [14]: inactive
- Potency [15]: inactive
- Potency [17]: 0.848 µM (active)

SMILES: COc1ccc(N)c([N+](=O)[O-])c1
- Potency [1]: inactive
- Potency [2]: inactive
- Potency [4]: inactive
- Potency [5]: inactive
- Potency [6]: inactive
- Potency [16]: inactive
- Potency [8]: inactive
- Potency [9]: inactive
- Potency [10]: inactive
- max response [11]: -15.1%
- Potency [12]: inactive
- Potency [13]: inactive
- Potency [14]: inactive
- Potency [15]: inactive
- Potency [17]: inactive
